From PubChem BioAssay (NCATS) come the findings set out here.

Common to all, as to test: qHTS profiling for inhibitors of Plasmodium falciparum proliferation (AID 504749); further: nearly all actives have a fitted effect of over 60% in size
Conditions in all cases: P. falciparum in erythrocytes, SYBR Green DNA, 72 h; series mostly up to 28.7 µM
On the technique in general: Quantitative high-throughput screening tests each substance at several concentrations.

In assay [1] the test system is CP305. In outline: (§1)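 Parasite proliferation within erythrocytes, 72 h exposure. Endpoint: SYBR Green I fluorescence after overnight lysis at room temperature. Controls: 0.29 uM artemisinin, DMSO.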
Assay [2] relates to CP315. In outline:
as §1

In assay [3] the test system is CP325. In outline:
as §1

For assay [4], the system named is CP329. An outline of the steps: as §1
Assay [5] relates to CP335. An outline of the steps: as §1
Assay [6] concerns DFO2036. An outline of the steps: as §1
The subject of assay [7] is DIV14. An outline of the steps: as §1
In assay [8] the test system is DIV17. An outline of the steps: as §1
Assay [9] concerns DIV30. An outline of the steps:
as §1

The subject of assay [10] is Dd2. In outline:
as §1

The test system of assay [11] is ECU. In outline: as §1
Assay [12] has as its system FAB9. In outline: as §1
Assay [13] relates to GB4. In outline: as §1
Assay [14] deals with HB3. An outline of the steps: as §1
The test system of assay [15] is ICS. In outline:
as §1

For assay [16], the system named is JCK. An outline of the steps:
as §1

The subject of assay [17] is N140. An outline of the steps: as §1
Assay [18] has as its system P93_24. In outline: as §1
Assay [19] deals with P94_40. In outline:
as §1

The subject of assay [20] is PAD. An outline of the steps: as §1

Results filed as inconclusive are left out. Calls of active or inactive are those of the source. The call rests on the fitted dose curve; in most records, active means well fitted inhibition curve with a large enough effect; inconclusive means small, poorly fitted or top-dose-only effect; inactive means flat fitted curve, though single readings scatter.
Potency means the concentration at half of the fitted maximal effect.

As to `CCCCC(CC)COS(=O)(=O)O` (stereo not given), the Potency entry in assay [1], in assay [2], in assay [3], in assay [4], in [5] and in assay [6] was “inactive” throughout. Further, the Potency entry in assay [7], in assay [8], in assay [9], in assay [10], in assay [11] and in assay [12] was “inactive” each time. The Potency result in assay [13], in assay [14], in assay [15], in [16], in assay [17] and in assay [18] was “inactive” throughout. Besides, the Potency entry in assay [19] and in assay [20] was “inactive” throughout.

With `FC(F)(F)COCC(F)(F)F`, the Potency result in assay [1], in [2], in assay [3], in assay [4], in [5] and in assay [6] was “inactive” throughout. The Potency result in [7], in [8], in assay [9], in assay [10], in [11] and in assay [12] was “inactive” throughout. For the same molecule, the Potency result in assay [13], in assay [14], in assay [15], in assay [16], in assay [17] and in [18] was “inactive” each time. Further, the Potency result in assay [19] and in assay [20] was “inactive” each time.

For the molecule `O=S(=O)(O)CCCS(=O)(=O)O`, the Potency entry in assay [1], in assay [2], in assay [3], in assay [4], in assay [5] and in assay [6] was “inactive” throughout. For the same molecule, the Potency entry in assay [7], in assay [8], in assay [9], in [10], in [11] and in [12] was “inactive” in each case. In addition, the Potency entry in assay [13], in [14], in assay [15], in assay [16], in assay [17] and in [18] was “inactive” in each case. Further, the Potency entry in assay [19] and in assay [20] was “inactive” throughout.

Consider `CC(C)[C@H](N)C(=O)OCC(CO)OCn1cnc2c(=O)[nH]c(N)nc21` (stereo not given in full), for which the Potency entry in assay [1], in assay [2], in assay [3], in assay [4], in assay [5] and in assay [6] was “inactive” throughout. Moreover, the Potency entry in assay [7], in assay [8], in [9], in [10], in assay [11] and in assay [12] was “inactive” in each case. For the same molecule, the Potency entry in assay [13], in assay [14], in assay [15], in [16], in assay [17] and in assay [18] was “inactive” in each case. For the same molecule, the Potency entry in [19] and in [20] was “inactive” throughout.

As to `c1ccc2c(c1)OCC(CN1CCCCC1)O2` (stereo not given), the Potency result in assay [1], in assay [2], in assay [3], in assay [4], in assay [5] and in assay [6] was “inactive” each time. For the same molecule, the Potency result in [7], in [8], in [9], in [10], in [11] and in assay [12] was “inactive” each time. In addition, the Potency result in [13], in assay [14], in [15], in assay [16], in [17] and in [18] was “inactive” in each case. The Potency result in [19] and in assay [20] was “inactive” each time.

Turning to `CN=C1C=CC(=C(c2ccc(N(C)C)cc2)c2ccc(N(C)C)cc2)C=C1`, the Potency in assay [1] was 953 nM (active); in [2], 1070 nM (active); in assay [3], 953 nM (active); in [4], 757 nM (active); in assay [5], 301 nM (active); in assay [6], 398 nM (active). The Potency in assay [7] was 1510 nM (active); in assay [8], 1510 nM (active); in assay [9], 1690 nM (active); in assay [10], 282 nM (active); in [11] it was 891 nM (active); in [12] it was 1120 nM (active). For the same molecule, the Potency in assay [13] is 675 nM (active); in [14], 1000 nM (active); in assay [15] it was 398 nM (active); in assay [16], 2510 nM (active); in assay [17], 708 nM (active); in assay [18], 891 nM (active). The Potency in assay [19] and in assay [20] was 1000 nM (active) each time.

For `Cc1c(Cl)cccc1Nc1ncccc1C(=O)O`, the Potency result in [1], in assay [2], in [3], in [4], in [5] and in [6] was “inactive” throughout. Moreover, the Potency entry in assay [7], in assay [8], in assay [9], in assay [10], in [11] and in [12] was “inactive” in each case. Moreover, the Potency entry in [13], in assay [14], in assay [15], in [16], in assay [17] and in [18] was “inactive” throughout. Further, the Potency entry in assay [19] and in assay [20] was “inactive” throughout.

Regarding `COc1ccc(/C=C/C(=O)O)cc1`, the Potency entry in [1], in [2], in assay [3], in assay [4], in [5] and in [6] was “inactive” in each case. Further, the Potency result in assay [7], in [8], in assay [9], in assay [10], in assay [11] and in [12] was “inactive” each time. Further, the Potency result in assay [13], in [14], in [15], in assay [16], in assay [17] and in [18] was “inactive” in each case. Besides, the Potency entry in assay [19] and in assay [20] was “inactive” in each case.

In the case of `NC(=O)Oc1ccc(Cc2ccccc2)cc1`, the Potency result in assay [1], in assay [2], in [3], in [4], in assay [5] and in assay [6] was “inactive” in each case. The Potency result in [7], in assay [8], in assay [9], in assay [10], in assay [11] and in assay [12] was “inactive” each time. The Potency entry in [13], in [14], in [15], in [16], in assay [17] and in assay [18] was “inactive” throughout. The Potency entry in [19] and in [20] was “inactive” throughout.
